The results in this text go back to PubChem BioAssay (NCI).

The panel holds about 83,000 compounds, 20% with a hit somewhere; the sample as a whole holds those more often.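 48-hour exposure, single concentration, 96-well plates; percent growth endpoint where 0 means no net growth. Active: below 10.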 A number with no mark means an inactive call. Calls of active or inactive are those of the source.

In the assay the test system is HL-60(TB) leukemia. In words: NCI-60 one-dose screen, 48 h (100 = growth as untreated, 0 = no growth, -100 = all killed). Conditions: 10 µM unless noted.
With `Cc1cc(N2CCOCC2)nc(N(CCNc2ccnc3cc(Cl)ccc23)Cc2ccco2)n1`, the growth was -65.1% (active).
Consider `COc1ccc(C(O)c2cc3c(N)c(C(=O)Nc4cccc5ccccc45)sc3nc2C)cc1` (stereo not given), for which the growth is -1.39% (active).
In the case of `N#Cc1c(N)sc(=S)c2c1CCCC2`, the growth is 97.6%.
Turning to `CCOC(=O)CNC1=C(Cl)C(=O)N(Cc2ccc(Cl)cc2)C1=O`, the growth is 105%.
For the molecule `COc1ccc(-c2nc3ccccc3n3cccc23)cc1`, the growth was 104%.
Then `COc1ccc2c(c1)c(CC(=O)NCCOCCOCC(=O)Nc1ccc(OC)c(C(N)=O)c1O)c(C)n2C(=O)c1ccc(Cl)cc1`, with 107%; and `Cc1ccc(S(=O)(=O)OC2COCOC2C(OS(=O)(=O)c2ccc(C)cc2)C2OCOCC2OS(=O)(=O)c2ccc(C)cc2)cc1` (stereo not given), with 106%.
`O=C1c2ccccc2C(=O)c2cc(Cn3cc[n+](Cc4ccc5ccccc5c4)c3)ccc21`: the growth was 43%.
With `Nc1ccc(-c2nc3cc(Oc4ccc(Oc5ccc6[nH]c(-c7ccc(N)cc7)nc6c5)cc4)ccc3[nH]2)cc1`, the growth was 103%.
For the molecule `COc1ccc2c(c1)O/C(=C\c1ccc([N+](=O)[O-])s1)C2=O`, the growth is 7.46% (active).
In the case of `Cc1ccc(CCC(=O)Nc2ncc(Cc3cc(Cl)ccc3Cl)s2)o1`, the growth is -40.4% (active).
For the molecule `CC(C)OC(=O)c1ccc([N+](=O)[O-])cc1`, the growth is 121%.
As to `O=C1NCCN1/N=C/c1c(Cl)nc2n1CCS2`, the growth was 72.2%.
As to `CC(=O)c1ccc(C(C)(C)C)cc1`, the growth was 100%.
In the case of `CCOC(=O)C1=NN(c2ccccc2)C2=NC(=O)/C(=C\c3cn(-c4ccccc4)nc3-c3cc4ccccc4o3)C(=O)N12` it was 76.4%.
Turning to `COc1cc(Nc2ccnc(N3CCN(c4ccnc5cc(Cl)ccc45)CC3)n2)cc(OC)c1`, the growth is -23.7% (active).
Then `O=C(CSc1nnc(-c2ccc(Cl)cc2)o1)c1ccccc1`, with 90.9%; and `Fc1cc2[nH]ncc2c2c3c(c(-c4cn[nH]c4)nc12)CCCC3`, with -13.2% (active); and `COc1ccc(OC)c(Nc2nnc(-c3ccc(Cl)cc3)o2)c1`, with 94.8%.
With `CCCCc1nc(Cl)c(C2CC(c3ccc(S(N)(=O)=O)cc3)=NN2c2ccc(C#N)cc2)[nH]1` (stereo not given), the growth is 92.7%.
Then `COc1cc2c(cc1OCCCCN1CCN(C(=S)SCCC(C#N)(c3ccccc3)c3ccccc3)CC1)N=C[C@@H]1CCCN1C2=O`, with -40.8% (active).
For `COc1ccc2c(c1)c(-c1nc(-c3c[nH]c4ncccc34)cs1)cn2C`, the growth is 63.5%.
Regarding `Oc1c(Br)c(Br)c(O)c(Br)c1Br`, the growth is 94.3%.
With `CC(=O)CC(=O)c1ccccc1.[Cu+2]`, the growth is 67.2%.
As for `O=C1c2cccc3c(-c4ccc5c(c4)ncn5C4CCCCC4)ccc(c23)C(=O)N1c1nc2ccccc2s1`, the growth was 76%.
For `CC1CN(CCCOC(=O)Nc2ccc(Cl)cc2)CCN1C(C)(C)C` (stereo not given), the growth is 96.1%.
As to `Cc1cc(C(=O)Nc2cc(Oc3ccc4nc(NC(=O)C5CC5)cn4n3)ccc2C)n(C)n1`, the growth was 7.21% (active).
In the case of `CCc1ccc(C2=C/C(=C/c3ccccc3)C(=O)N2CCc2ccc(S(N)(=O)=O)cc2)cc1` it was 100%; in that of `COc1ccc(OC)c(/C=C/c2nc(SC)n(-c3ccc(Cl)cc3)n2)c1`, 65.7%.
In the case of `CCC(=O)Oc1c(C)cc(O)c2ccccc12` it was 68.8%; in that of `CCn1cc(C(=O)O)c(=O)c2cc(F)c(N3CCN(CC(=O)Nc4ccc(S(=O)(=O)Nc5nccc(C)n5)cc4)C(C)C3)c(F)c21` (stereo not given), 115%.
As to `Cc1nc(C)c(C)nc1C`, the growth was 73.9%.
Consider `CN1CCC2(CC1)N=C(SCC(=O)Nc1cnc3ccccc3c1)C(c1ccc(Br)cc1)=N2`, for which the growth is -40.7% (active).
For `Nc1ncc(-c2ccc3ncnc(Nc4cncc(Cl)c4)c3c2)cn1`, the growth was 92.5%.
In the case of `CC1=C(O)C(=O)C(C(C#N)(C#N)C(C#N)C#N)C1` (stereo not given) it was 91.7%.
On to `Cc1ccc(NC(=O)Nc2c(Cl)cccc2Cl)cn1`, for which the growth is 71.3%.
As to `CCCCOC(=O)c1ccc(NC(=O)C(C)N2CCOCC2)cc1` (stereo not given), the growth was 82%.
As for `CCOC(=O)c1cc(C(=O)c2cc(OC)c(OC)c(OC)c2)n2c1ccc1ccccc12`, the growth is -12.9% (active).
Consider `CCCCC1COc2cccc3c2N1C=C/C3=C\C(=O)N(C)c1ccccc1` (stereo not given), for which the growth was 9.39% (active).
With `COc1ccc(CN2CCCC(C(=O)c3ccc(C(F)(F)F)cc3)C2)c(O)c1` (stereo not given), the growth was 17%.
